Screening results (PubChem)
An excerpt weighted towards active compounds, which were near 1.4% of everything screened.
RN4220 kill: kills Staphylococcus aureus RN4220. S. aureus RN4220 growth, OD600, 16 h. inhibition, % (concentration not given with the values). 0.33% of 330,000 active. AID 1259311; in the data active means inhibition above about 85%;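 further: plate controls were untreated cells for no effect and reference antibiotic for full effect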
PrPC TRFRET: inhibitors of human cell surface prion protein PrPC; P04156; 0.43% of 370,000 active; inhibition, % at 13.8 µM; AID 720596; TR-FRET read-out; in the data active means inhibition above about 24%; further: 0% = median of the test wells and 100% = reference compound wells
DUSP3 inh: DUSP3 (human) phosphatase inhibition | inhibition, % at 13.3 µM | recombinant VHR phosphatase, pNPP absorbance | 0.52% of 290,000 active | P51452; in the data active means inhibition above about 50%
Target sequence (P51452 whole entry, looked up): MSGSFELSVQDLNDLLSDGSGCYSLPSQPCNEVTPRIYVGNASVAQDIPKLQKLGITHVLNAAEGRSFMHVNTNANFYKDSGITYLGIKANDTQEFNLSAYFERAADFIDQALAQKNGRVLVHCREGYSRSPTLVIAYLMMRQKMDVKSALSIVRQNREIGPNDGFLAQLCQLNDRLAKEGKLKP
SARS 3CLpro inh: SARS-CoV 3CLpro protease inhibition. P0C6X7. recombinant SARS-CoV 3CLpro, quenched FRET peptide cleavage. inhibition, % at 6 µM. 0.14% of 290,000 active; in the data active means inhibition above about 12%
BJeLR lethal: kills HRASV12-expressing BJeLR cells; AID 1554; BJeLR (HRASV12) viability, CellTiter-Glo ATP luminescence, 48 h; 0.17% of 300,000 active; inhibition, % (test concentration not listed); in the data active means inhibition above about 50%
Sa ugtP lethal: compounds lethal to S. aureus RN4220 ugtP deletion mutant; OD600 growth, 16 h; growth inhibition, % (no concentration beside the values); 0.54% of 330,000 active; in the data active means growth inhibition above about 68%;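 further: plate controls were untreated wells for no effect and antibiotic for full effect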
PrPC TRFRET cf: cell surface PrPC inhibition, TR-FRET confirmation; shares compounds with PrPC TRFRET; cell surface PrPC level; inhibition, % at 13.8 µM; 65% of 1,500 active; in the data active means inhibition above about 25%
LD9 cytotox: counter-screen for PrPc inhibitors: cytotoxicity in LD9 cells; 29% of 1,500 active; shares compounds with PrPC TRFRET; luminescence viability; inhibition, % at 13.8 µM; AID 743201; in the data active means inhibition above about 9.5%
* hit, by the source's call; · = no result given.

SMILES	RN4220 kill	PrPC TRFRET	DUSP3 inh	SARS 3CLpro inh	BJeLR lethal	Sa ugtP lethal	PrPC TRFRET cf	LD9 cytotox
CCCN(C(=O)C(=O)Nc1ccc2nc3n(c(=O)c2c1)CCCCC3)c1ccc(OCC)cc1	-1	31*	-4	1	-7	10	12	-2
CC(=O)O[C@@H]1[C@H]2[C@@H](C[C@@H](C)[C@@H]3C=CC(=O)[C@@]13C)OC(=O)[C@@H]2C	·	4	-4	·	-5	·	·	·
CCN1C(=O)C2C(c3ccc(C)cc3)N3C(=O)N(c4cccc(Cl)c4)C(=O)[C@@]3(C)C2C1=O (some centres undefined)	4	·	·	·	·	1	·	·
CC(=O)Oc1c(C(C)C)cc(N(C(C)=O)c2ccccc2)cc1C(C)C	8	36*	·	·	-2	6	29*	-3
CC(C)C[C@H](NC(=O)c1nc[nH]c1C(=O)NC(c1ccccc1)c1ccccc1)C(=O)OC(C)(C)C	·	13	10	8	6	·	·	·
CCN(CC)c1ccc(C=NNc2ccc(C)cc2)c(O)c1	0	·	·	·	·	26	·	·
O=C(NC(=S)NCCO)c1sc2ccccc2c1Cl	5	78*	-3	-3	3	3	80*	-4
COc1ccc2c(c1)c(=O)oc1c(C)c(OCc3cc(C(=O)O)oc3C)ccc12	5	6	116	6	-5	5	·	·
Cc1cnc(NC(=O)CN2CCN(c3ccccn3)CC2)s1	-1	38*	-3	-2	7	6	31*	11*
CCC1(CC)Cc2ccccc2-c2nc(NN)[nH]c(=O)c21	12	0	25	3	17	13	·	·
CCc1nnc(NC(=O)c2c(O)c3cccc4c3n(c2=O)CC4)s1	·	·	-5	·	·	·	·	·
O=C(Nc1ccc2nc3n(c(=O)c2c1)CCCCC3)c1c(F)ccc([N+](=O)[O-])c1F	·	26*	-2	6	75*	·	28*	96*
CCCC(=O)N1CCN(c2ccc(NC(=O)c3ccc([N+](=O)[O-])o3)cc2)CC1	34	33*	23	2	-3	5	8	78*
CCCn1c2c(c(=N)c3c1CCC3)CCC2	3	1	13	-4	4	9	·	·
COc1ccccc1C1CC(c2ccc(NS(C)(=O)=O)cc2)=NN1S(=O)(=O)c1ccccc1 (centres undefined)	8	-8	-3	2	-9	-4	·	·
NCCCCC1NC(=O)c2cc([N+](=O)[O-])cc(I)c2SCC(C(N)=O)NC(=O)C(Cc2ccc(O)cc2)NC1=O (centres undefined)	-1	·	·	·	·	-3	·	·
CCC(Sc1nc(-c2ccccc2)c(C#N)c(=O)[nH]1)C(=O)Nc1nnc(C)s1 (centres undefined)	10	28*	-4	3	16	4	48*	-6
Cc1cc(NC(=O)CSc2nc(-c3ccccc3)c(C#N)c(=O)[nH]2)no1	1	41*	36	3	5	1	56*	-5
O=C(CCC(=O)c1cccs1)NC(c1ccccc1)c1ccccc1	0	33*	0	4	0	16	-2	-2
CCOc1ccc2nc(NC(=O)c3ccco3)sc2c1	2	31*	20	-2	22	-6	39*	14*
CCc1cc2c(=O)c(-c3ccc4c(c3)OCO4)coc2c(CN(C)C)c1O	5	86*	·	2	-2	8	95*	-5
Cc1cc(C(=O)c2ccc(Cl)cc2)c(NC(=O)CCl)s1	0	-16	4	6	-2	8	·	·
CN(C)c1ncnc2c1ccn2C1OC(CO)C(O)C1O (centres undefined)	·	2	·	·	·	·	·	·
CC(CCN1CCc2nc(-c3ccccc3)c(-c3ccccc3)cc2C1)=NOCC(C)C(OCc1ccccc1)C(C)C (centres undefined)	2	·	·	·	·	4	·	·
Cc1cc(SC(C)C(=O)O)nc2ccccc12 (centres undefined)	5	46*	20	2	4	4	76*	-6
Cc1ccc2c3c(cccc13)-c1ccccc1C2=O	2	-9	21	2	1	47	·	·
O=C(CC(=O)OCc1ccccc1)OCc1ccccc1	·	8	·	·	·	·	·	·
CCOC(=O)C1(Cc2cccc(OC)c2)CCN(CC=Cc2ccc(OC)cc2)CC1	5	·	·	·	·	-2	·	·
